CYP2C19 act – human CYP2C19 activators, primary screen, biochemical, luminescence. AID 1025, 2008. activation factor at 5 µM. 96,000 tested, under 10 active. recombinant CYP2C19, luciferin-H EGE luminescence; hits give high values; 0 = fully inhibited enzyme, 1 = untreated enzyme. Cytochrome P450 2C19 (Homo sapiens), P33261;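 active = activation factor of at least 2 at 5 µM in the primary screen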
CYP2C9 inh – blockers of cytochrome P450 2C9 activity – biochemical, luminescence, ADME assay, primary screen. hit rate 20% among 96,000. AID 777, 2007. P11712. inhibition, % at 5 µM. CYP2C9 Supersomes, luciferin-H conversion;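 active = blocking of liver enzyme CYP2C9 beyond about 50% at 5 µM, limit read from the data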
Target sequence (P11712 whole entry, looked up): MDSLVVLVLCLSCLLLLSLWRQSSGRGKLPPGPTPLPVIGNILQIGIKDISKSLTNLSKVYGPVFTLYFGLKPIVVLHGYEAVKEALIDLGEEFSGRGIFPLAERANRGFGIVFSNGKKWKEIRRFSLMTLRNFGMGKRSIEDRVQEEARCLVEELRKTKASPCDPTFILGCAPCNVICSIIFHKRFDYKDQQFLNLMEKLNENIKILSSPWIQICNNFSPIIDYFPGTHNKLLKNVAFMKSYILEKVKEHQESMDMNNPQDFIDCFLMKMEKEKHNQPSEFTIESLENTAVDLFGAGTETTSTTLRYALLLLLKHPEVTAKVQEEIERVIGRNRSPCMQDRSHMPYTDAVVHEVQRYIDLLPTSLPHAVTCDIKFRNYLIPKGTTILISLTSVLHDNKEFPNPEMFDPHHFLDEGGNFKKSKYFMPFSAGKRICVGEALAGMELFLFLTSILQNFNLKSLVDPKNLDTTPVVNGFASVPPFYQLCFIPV
CYP2C19 inhib – blockers of cytochrome P450 2C19 activity – biochemical, luminescence, ADME assay, primary screen; CYP2C19 Supersomes, luciferin-H EGE luminescence, 30 min; inhibition, % at 5 µM; hit rate 21% among 96,000;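 active = CYP2C19 inhibition above a set limit at 5 µM in the primary screen, cut at about 50% in these data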
Cav3 T inh – Cav3.2 calcium influx blockers – cell-based, Fluo-4 calcium fluorescence, FDSS, MLSMR library, primary screen. Cav3.2-expressing cells; hits give low values. B-score at 10 µM. hit rate 4% among 100,000. AID 449739, 2010;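 active = single-dose well whose peak fluorescence ratio is a statistical outlier from its plate by either plate-standardised score or position-corrected B-score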
CYP2C9 act – human CYP2C9 activators, primary screen, biochemical, luminescence; activation factor at 5 µM; Cytochrome P450 2C9 (Homo sapiens), P11712; recombinant CYP2C9, luciferin-H conversion; hits give high values; factor 1 = untreated enzyme, 0 = blocked; hit rate 1.4% among 96,000;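 active = activation factor of 2 or more for CYP2C9 at a 5 µM dose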
A number is an active result; 0 = inactive; - = no result shown. The list is not random: actives were taken first. Their share in the collection is about 27%.

SMILES | CYP2C19 act | CYP2C9 inh | CYP2C19 inhib | Cav3 T inh | CYP2C9 act
COC(=O)C1=CNC=C(C(=O)OC)C1c1ccccc1Cl | 0 | 70 | 84 | 0 | 0
O=C(c1ccccc1)N1CCN(C2c3cccc4cccc(c34)C2NS(=O)(=O)c2ccccc2)CC1 (stereo not given) | 0 | 74.7 | 51.5 | 0 | 0
COc1ccccc1S(=O)(=O)Cc1ccc(C(=O)NC2CCCCC2)o1 | 0 | 0 | 0 | - | 0
COc1cccc(C(=O)N2CCN(C3CCC(c4ccccc4)CC3)CC2)c1OC (stereo not given) | 0 | 0 | 0 | - | 0
CC(Cc1cccs1)NC(=O)Nc1cccc(Cl)c1 (stereo not given) | 0 | 0 | 66 | - | 0
O=C(COC(=O)c1ccccc1)NCc1ccco1 | 0 | 0 | 0 | 0 | 0
Cc1onc(-c2ccccc2Cl)c1C(=O)NCc1cccnc1 | 0 | 0 | 0 | 0 | 0
Cc1ccc(S(=O)(=O)N(Cc2ccccc2)c2ccccc2C(=O)NCc2ccco2)cc1 | 0 | 99 | 0 | 0 | 0
COc1ccc(S(=O)(=O)N2CCCN(S(=O)(=O)c3ccc(OC)c(C)c3)CC2)cc1C | - | - | - | 0 | -
Cc1nc2nc(C)c(CCC(=O)N3CCOCC3)c(C)n2n1 | 0 | 0 | 0 | 0 | 0
C=C(C)Cn1c(CCNC(=O)CC)nc2ccccc21 | - | - | - | 0 | -
COC(=O)c1cc(Br)c(=O)n(CCN2CCOCC2)c1 | 0 | 0 | 0 | 0 | 0
COc1ccc(S(=O)(=O)N2CC3C4C=CC(C4)C3C2)cc1 (stereo not given) | 0 | 0 | 58 | 0 | 0
CN(C)C(CNC(=O)Nc1cccc(Cl)c1)c1cccnc1 (stereo not given) | 0 | 0 | 51.1 | 0 | 0
Cc1cccc(-c2noc(-c3cc4ccccc4oc3=O)n2)c1 | 0 | 0 | 0 | 0 | 0
COc1ccc(Cc2nn3c(-c4ccccc4OC)nnc3s2)cc1 | 0 | 60 | 82 | 0 | 0
S=c1[nH]nc(COc2ccc(Cl)cc2)o1 | 0 | 0 | 0 | 0 | 0
COc1ccc(N2CCN(C(=O)Cn3nnc(-c4cccs4)n3)CC2)cc1 | 0 | 0 | 0 | 0 | 0
O=C(OCc1ccccc1)C1CCCN1C(=O)c1ccccc1[N+](=O)[O-] (stereo not given) | 0 | 0 | 0 | 0 | 0
COc1ccc(S(=O)(=O)N/N=C(/C)c2cccc(NC(=O)c3ccccc3Cl)c2)cc1 | 0 | 95 | 97 | - | 0
CCC(C)NC(=O)CN(c1ccc2c(c1)OCO2)S(=O)(=O)c1c(C)n[nH]c1C (stereo not given) | 0 | 51.5 | 76.0 | 0 | 0
CC(NC(=O)CSc1nc2sc3c(c2c(=O)n1-c1ccccc1)CCCC3)c1ccccc1 (stereo not given) | - | - | - | -6.5 | -
O=C(COc1cc(O)c2c(=O)cc(-c3ccccc3)oc2c1)c1ccccc1 | 0 | 59.1 | 0 | 0 | 0
CC(CCc1ccco1)NC(=O)CSc1cc(=O)n(C)c2ccccc12 (stereo not given) | 0 | 0 | 0 | 0 | 0
c1ccc(NCc2nnc3n2CCCCC3)cc1 | 0 | 0 | 0 | 0 | 0
SMILES | CYP2C19 act | CYP2C9 inh | CYP2C19 inhib | Cav3 T inh | CYP2C9 act
Cc1ccc(NC(=S)NNC(=O)c2nn(C)cc2Cl)cc1 | 0 | 0 | 0 | 0 | 0
CCCCC(NC(C)=O)c1nc2ccccc2[nH]1 (stereo not given) | 0 | 0 | 64 | 0 | 0
Cc1onc(-c2ccccc2)c1C(=O)N1CCN(CCc2ccccc2)CC1 | 0 | 0 | 0 | 0 | 0
O=c1[nH]cnc2scc(-c3ccc(F)cc3)c12 | 0 | 0 | 0 | 0 | 0
CCOc1ccc(C(=O)NC2CCN(C(=S)NCc3ccco3)CC2)cc1 | 0 | 0 | 0 | 0 | 0
CCCC(=O)N(CCN(C(=O)CCC)c1ccccc1)c1ccccc1 | - | - | - | -4.07 | -
Cc1ccc(C(=O)C2C(c3ccc(-c4ccccc4[N+](=O)[O-])o3)NC(=O)NC2(O)C(F)(F)F)cc1 (stereo not given) | - | - | - | -7.1 | -
COc1ccc(CCN(Cc2nc(-c3ccccc3)no2)Cc2nc(-c3ccccc3)no2)cc1OC | 0 | 86 | 54 | 0 | 0
NC(=O)CC(NC(=O)OCc1ccccc1)C(=O)O (stereo not given) | 0 | 0 | 0 | 0 | 0
O=C(CSc1ncn[nH]1)N1N=C2/C(=C/c3ccco3)CCCC2C1c1ccco1 (stereo not given) | 0 | 94.4 | 88.1 | -4.12 | 0
Cc1ccc(-n2c(C)nc3c(cnn3-c3ccc(F)cc3)c2=O)cc1C | 0 | 0 | 0 | 0 | 0
CCN(CC)CCC(c1ccc2c(c1)OCO2)c1c(O)cc(OC)cc1OC (stereo not given) | - | - | - | 0 | -
O=C1OCCC1Sc1nnc(-c2ccccc2)o1 (stereo not given) | 0 | 0 | 0 | 0 | 0
Cc1cc(S(=O)(=O)NCc2cccnc2)ccc1-n1cnnn1 | 0 | 0 | 0 | 0 | 0
COc1ccc(CC(=O)NCc2nnc(SCC(=O)Nc3nccs3)n2-c2ccccc2)cc1 | 0 | 0 | 0 | 0 | 0
CC(Sc1nnc(-c2ccc(Cl)cc2Cl)n1Cc1ccccc1)C(=O)Nc1nccs1 (stereo not given) | 0 | 54 | 0 | -8.2 | 0
COc1ccc(OCC(=O)Nc2ccc(S(=O)(=O)N3CCCCCC3)cc2)cc1 | 0 | 86 | 0 | - | 0
Cc1ccccc1C(C(=O)NCc1ccccc1)N(Cc1ccco1)C(=O)c1ccccn1 (stereo not given) | 0 | 0 | 53.5 | 0 | 0
COc1cccc(-c2noc(C(C)n3nc(C)c([N+](=O)[O-])c3C)n2)c1 (stereo not given) | 0 | 55 | 0 | 0 | 0
CC(OC(=O)c1cccs1)C(=O)NCc1cccs1 (stereo not given) | 0 | 62.0 | 95.2 | 0 | 0
CCOP(=O)(OCC)c1nc(/C=C/c2ccccc2)oc1NCc1ccccc1 | 0 | 0 | 55.7 | - | 0
CC(C(=O)NCc1ccco1)n1cc(C(=O)c2ccco2)c2ccccc21 (stereo not given) | 0 | 0 | 0 | 0 | 0
CCN(CCCNC(=O)c1c(C)cc(=O)oc1C)c1ccccc1 | 0 | 83 | 98 | 0 | 0
CCCn1c(SCC(=O)N2CCc3ccccc3C2)nc2c1c(=O)n(C)c(=O)n2C | 0 | 0 | 0 | 0 | 0
O=C(CN(CC1CCCO1)S(=O)(=O)c1ccc(S(=O)(=O)NCC2CCCO2)cc1)Nc1ccccc1 (stereo not given) | 0 | 90 | 0 | 0 | 0
COc1ccc(-c2csc(N(CC3CCCO3)C(=O)c3ccc(C)cc3)n2)cc1 (stereo not given) | - | - | - | 0 | -
COc1ccc(C(=O)CN2C(=O)C(C)(C)Oc3ccc(C(=O)N4CCCCCC4)cc32)cc1 | 0 | 78.5 | 57.0 | 0 | 0
Brc1ccc2ncnc(Nc3ccc(N4CCOCC4)cc3)c2c1 | 0 | 0 | 0 | 0 | 0
CC(C)NC(=O)CSc1nnc(C2CC2)n1-c1ccccc1 | 0 | 0 | 0 | 0 | 0
NS(=O)(=O)c1ccc(NC(=O)C2CCCO2)cc1 (stereo not given) | 0 | 0 | 0 | 0 | 0

From PubChem
